Several values for one entry are separate records, joined by “and”; a condition that tells them apart may be missing. Equal values may be shown once. Records with an inconclusive call do not appear. Where a call stands in place of a potency, no number is given. A structure can be active in one record and inactive in another. Activity calls are given as the source filed them. Calls come from the whole dose curve; as a rule, active = well fitted inhibition curve with a large enough effect in the repeat runs; inconclusive = weak or mixed curves; inactive = no such curve, though single readings can be large or run the other way.
biological target: Cytochrome P450 2D6 (Homo sapiens) (UniProt P10635); assay: Cytochrome P450 Family 2 Subfamily D Member 6 (CYP2D6) small molecule antagonists: luciferase reporter qHTS assay (AID 1671196); details: P450-Glo CYP2D6 enzyme assay, luciferin luminescence, 1 h; series mostly up to 115 µM; activity change, negative = inhibition: at the top concentration; note: nearly all actives have a fitted effect of over 50% in size
Sequence (P10635 whole entry, looked up): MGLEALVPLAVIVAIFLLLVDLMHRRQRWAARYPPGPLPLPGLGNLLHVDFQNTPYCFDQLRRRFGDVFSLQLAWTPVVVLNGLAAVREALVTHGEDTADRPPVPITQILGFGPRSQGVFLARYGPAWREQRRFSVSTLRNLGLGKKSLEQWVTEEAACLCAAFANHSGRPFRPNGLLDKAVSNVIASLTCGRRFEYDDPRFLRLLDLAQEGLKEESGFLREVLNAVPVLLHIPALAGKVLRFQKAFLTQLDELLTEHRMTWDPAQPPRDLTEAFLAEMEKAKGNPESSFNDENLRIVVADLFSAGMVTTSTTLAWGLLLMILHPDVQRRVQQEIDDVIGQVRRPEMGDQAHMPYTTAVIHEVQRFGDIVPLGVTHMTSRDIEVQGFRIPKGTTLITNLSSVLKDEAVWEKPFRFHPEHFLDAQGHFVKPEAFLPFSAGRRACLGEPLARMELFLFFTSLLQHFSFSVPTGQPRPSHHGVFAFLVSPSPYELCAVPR
Procedure, shortened: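 CYP2D6 activity was followed as luminescence from its luciferin product after a 1 h NADPH-driven reaction at room temperature. Enzyme-substrate mix and compound were pre-incubated for 10 min, and the signal was read 20 min after adding detection reagent.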
Potency is the fitted concentration of half-maximal effect.

Compound | Potency | activity change, negative = inhibition
CC(CCC(=O)O)(c1ccc(O)cc1)c1ccc(O)cc1 | inactive and 25.2 µM (active) | –
CCCCOCCOCCOCCO | inactive | –
CCC(C)c1ccccc1O (centres undefined) | inactive | –
CCOCCOCCO | – | -9.43% (inactive)
Nc1ncnc2nc[nH]c12 | inactive | –
Nc1ccc(S(=O)(=O)Nc2cnc3ccccc3n2)cc1 | – | -20.6% [at 53 µM] (inactive)
Cc1[nH]c(=O)c(C#N)cc1-c1ccncc1 | – | -9% [at 53 µM] (inactive)
C[Si](C)(C)O[Si](C)(C)C | inactive | –
O=CCCCC=O | inactive | –
CCCCC(CC)COP(=O)(OCC(CC)CCCC)OCC(CC)CCCC (centres undefined) | inactive | –
OC(CCl)CCl | inactive | –
CCCC(=O)O | inactive | –
CCCCC(CC)COCC1CO1 (centres undefined) | inactive | –
O=C(/C=C/c1ccccc1)OCc1ccccc1 | inactive | –
CC(C)OC(=O)C(C)(C)Oc1ccc(C(=O)c2ccc(Cl)cc2)cc1 | inactive | –
Cc1c(C(N)=O)cc([N+](=O)[O-])cc1[N+](=O)[O-] | inactive | –
c1ccc2cc(Nc3ccc(Nc4ccc5ccccc5c4)cc3)ccc2c1 | inactive | –
CC(C)(C)NC(=O)[C@H]1CC[C@H]2[C@@H]3CC[C@H]4NC(=O)C=C[C@]4(C)[C@H]3CC[C@]12C | inactive | –
CN1C(C(=O)Nc2ccccn2)=C(O)c2ccccc2S1(=O)=O | 40.3 µM (active) and inactive | –
COC(=O)CCC(=O)OC | inactive | –
COc1c(Cl)c(Cl)c(Cl)c(Cl)c1Cl | inactive | –
COC(C)COC(C)COC(C)CO (centres undefined) | – | -2.3% (inactive)
CC(=O)C1(C)CC2=C(CCCC2(C)C)CC1C (centres undefined) | inactive | –

biological target: Cytochrome P450 2C19 (Homo sapiens) (UniProt P33261); assay: Cytochrome P450 Family 2 Subfamily C Member 19 (CYP2C19) small molecule antagonists: luciferase reporter qHTS assay (AID 1671197); details: P450-Glo CYP2C19 enzyme, luciferin luminescence, 1 h; series mostly up to 115 µM; activity change, negative = inhibition: at the top concentration; note: nearly all actives have a fitted effect of over 65% in size
Sequence (P33261 whole entry, looked up): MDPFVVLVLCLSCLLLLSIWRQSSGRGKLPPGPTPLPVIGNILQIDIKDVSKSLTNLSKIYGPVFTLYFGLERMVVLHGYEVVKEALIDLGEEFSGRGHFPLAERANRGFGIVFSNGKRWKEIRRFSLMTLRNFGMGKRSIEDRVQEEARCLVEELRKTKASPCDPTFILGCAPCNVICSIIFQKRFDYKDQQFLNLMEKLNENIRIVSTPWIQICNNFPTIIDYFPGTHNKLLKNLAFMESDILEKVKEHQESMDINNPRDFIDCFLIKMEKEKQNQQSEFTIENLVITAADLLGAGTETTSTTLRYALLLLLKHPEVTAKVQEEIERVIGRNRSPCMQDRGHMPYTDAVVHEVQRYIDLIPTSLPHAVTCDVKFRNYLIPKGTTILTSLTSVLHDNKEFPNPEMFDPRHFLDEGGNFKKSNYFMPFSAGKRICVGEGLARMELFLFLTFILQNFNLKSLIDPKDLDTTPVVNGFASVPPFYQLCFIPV
Procedure, shortened: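 Luminescent readout of CYP2C19 activity: luciferin product detected 20 min after adding detection reagent. Before that, compound and enzyme-substrate mix preincubated 10 min at room temperature; NADPH-regenerating system started a 1 h, 37C reaction. Ketoconazole as positive control.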

Compound | Potency | activity change, negative = inhibition
c1ccc2c(c1)c1cccc3ccc4cccc2c4c31 | 88.8 µM (active) and inactive | –
c1cc(-c2ccncc2)ccn1 | 35.9 µM (active) | –
c1ccc2sc(SSN3CCOCC3)nc2c1 | 17.8 µM (active) | –
NNc1ccc(C(=O)O)cc1 | 32.1 µM (active) and 40.3 µM (active) | –
OC[C@H]1O[C@@H]2O[C@H]3[C@H](O)[C@@H](O)[C@@H](O[C@H]4[C@H](O)[C@@H](O)[C@@H](O[C@H]5[C@H](O)[C@@H](O)[C@@H](O[C@H]6[C@H](O)[C@@H](O)[C@@H](O[C@H]7[C@H](O)[C@@H](O)[C@@H](O[C@H]8[C@H](O)[C@@H](O)[C@@H](O[C@H]1[C@H](O)[C@H]2O)O[C@@H]8CO)O[C@@H]7CO)O[C@@H]6CO)O[C@@H]5CO)O[C@@H]4CO)O[C@@H]3CO | 31.8 µM (active) and inactive | –
COc1cccc2c1C(=O)c1c(O)c3c(c(O)c1C2=O)C[C@@](O)(C(=O)CO)C[C@@H]3O[C@H]1C[C@H](N)[C@H](O)[C@H](C)O1 | – | -10.3% [at 52.9 µM] (inactive)

From PubChem BioAssay (Tox21)
